Measurements from PubChem BioAssay AID1159580 (chemical genetic matrix, 2015).
Screen size: about 5,500 compounds; about 2,000 (36%) were called active. Roughly 18% stayed inconclusive and do not appear here. Cut-off read from the data, not from the text of the source: active = normalized growth mostly below about 0.91 (no sharp cut-off); inconclusive = no clear call, values can overlap the other calls; inactive = mostly above about 0.92. The list shows a part of the results.

Test: chemical genetic growth profiling, strain panel (AID 1159580);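 note: tested at 20 µM; growth read once vehicle control cultures reached saturation at 30 °C; 1 = growth at the plate median or of vehicle wells; lower values mean less growth of the strain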
Details: growth OD

Measured: normalized growth

CC(CN1c2ccccc2Sc2cccnc21)N(C)C (stereo not given)
inactive: S. cerevisiae deletion strains, locus YAL013W, strain DEP1, stronger effect = lower value 1.02 | S. cerevisiae deletion strains, locus YBR021W, strain FUR4, stronger effect = lower value 0.987 | S. cerevisiae deletion strains, locus YBR229C, strain ROT2, stronger effect = lower value 1.02 | S. cerevisiae deletion strains, locus YCL029C, strain bik1, stronger effect = lower value 0.988 | S. cerevisiae deletion strains, locus YDL035C, strain GPR1, stronger effect = lower value 1.02 | S. cerevisiae deletion strains, locus YDL074C, strain BRE1, stronger effect = lower value 1.04 | S. cerevisiae deletion strains, locus YDL101C, strain DUN1, stronger effect = lower value 1.03 | S. cerevisiae deletion strains, locus YDL134C, strain PPH21, stronger effect = lower value 1.01 | S. cerevisiae deletion strains, locus YDL192W, strain arf1, stronger effect = lower value 0.993 | S. cerevisiae deletion strains, locus YDR101C, strain arx1, stronger effect = lower value 0.979 | S. cerevisiae deletion strains, locus YDR150W, strain NUM1, stronger effect = lower value 1.02 | S. cerevisiae deletion strains, locus YDR162C, strain NBP2, stronger effect = lower value 1.04 | S. cerevisiae deletion strains, locus YDR318W, strain mcm21, stronger effect = lower value 0.983 | S. cerevisiae deletion strains, locus YDR388W, stronger effect = lower value 0.994 | S. cerevisiae deletion strains, locus YDR502C, strain sam2, stronger effect = lower value 1.01 | S. cerevisiae deletion strains, locus YEL061C, strain CIN8, stronger effect = lower value 1.02 | S. cerevisiae deletion strains, locus YER110C, stronger effect = lower value 0.978 | S. cerevisiae deletion strains, locus YER155C, strain BEM2, stronger effect = lower value 1.01 | S. cerevisiae deletion strains, locus YER167W, strain BCK2, stronger effect = lower value 1.02 | S. cerevisiae deletion strains, locus YGL078C, strain dbp3, stronger effect = lower value 0.988 | S. cerevisiae deletion strains, locus YGL086W, strain mad1, stronger effect = lower value 0.992 | S. cerevisiae deletion strains, locus YGL248W, strain PDE1, stronger effect = lower value 1.02 | S. cerevisiae deletion strains, locus YGR078C, strain PAC10, stronger effect = lower value 1.02 | S. cerevisiae deletion strains, locus YGR135W, strain pre9, stronger effect = lower value 1.01 | S. cerevisiae deletion strains, locus YGR229C, strain SMI1, stronger effect = lower value 1.05 | S. cerevisiae deletion strains, locus YGR252W, strain gcn5, stronger effect = lower value 0.956 | S. cerevisiae deletion strains, locus YHR030C, strain SLT2, stronger effect = lower value 1.01 | S. cerevisiae deletion strains, locus YHR079C, strain IRE1 (second series), stronger effect = lower value 0.999 | S. cerevisiae deletion strains, locus YHR094C, strain hxt1, stronger effect = lower value 1 | S. cerevisiae deletion strains, locus YHR129C, strain ARP1, stronger effect = lower value 1 | S. cerevisiae deletion strains, locus YHR200W, strain rpn10, stronger effect = lower value 0.995 | S. cerevisiae deletion strains, locus YIL066C, strain RNR3, stronger effect = lower value 1.01 | S. cerevisiae deletion strains, locus YIL073C, strain SPO22, stronger effect = lower value 0.999 | S. cerevisiae deletion strains, locus YIL125W, strain kgd1, stronger effect = lower value 0.999 | S. cerevisiae deletion strains, locus YIR030C, strain dcg1, stronger effect = lower value 0.992 | S. cerevisiae deletion strains, locus YJL095W, strain BCK1, stronger effect = lower value 1.01 | S. cerevisiae deletion strains, locus YJL134W, strain LCB3, stronger effect = lower value 1.05 | S. cerevisiae deletion strains, locus YJL168C, strain set2, stronger effect = lower value 0.998 | S. cerevisiae deletion strains, locus YJL187C, strain SWE1 (second series), stronger effect = lower value 1.02 | S. cerevisiae deletion strains, locus YJR043C, strain POL32, stronger effect = lower value 1.01 | S. cerevisiae deletion strains, locus YJR075W, strain HOC1, stronger effect = lower value 1.02 | S. cerevisiae deletion strains, locus YKL009W, strain mrt4, stronger effect = lower value 1 | S. cerevisiae deletion strains, locus YKL068W, stronger effect = lower value 1 | S. cerevisiae deletion strains, locus YKL085W, strain MDH1 (second series), stronger effect = lower value 0.995 | S. cerevisiae deletion strains, locus YKL085W, strain MDH1, stronger effect = lower value 0.995 | S. cerevisiae deletion strains, locus YKL190W, strain CNB1, stronger effect = lower value 1.03 | S. cerevisiae deletion strains, locus YKR001C, strain vps1, stronger effect = lower value 0.999 | S. cerevisiae deletion strains, locus YLR039C, strain RIC1, stronger effect = lower value 1.06 | S. cerevisiae deletion strains, locus YLR058C, strain SHM2, stronger effect = lower value 1.01 | S. cerevisiae deletion strains, locus YLR102C, strain apc9, stronger effect = lower value 0.991 | S. cerevisiae deletion strains, locus YLR262C, strain YPT6, stronger effect = lower value 1.15 | S. cerevisiae deletion strains, locus YLR268W, strain sec22, stronger effect = lower value 0.998 | S. cerevisiae deletion strains, locus YLR330W, strain CHS5, stronger effect = lower value 1.01 | S. cerevisiae deletion strains, locus YLR342W, strain FKS1 (second series), stronger effect = lower value 1.03 | S. cerevisiae deletion strains, locus YLR371W, strain rom2, stronger effect = lower value 0.995 | S. cerevisiae deletion strains, locus YLR418C, strain cdc73, stronger effect = lower value 1.04 | S. cerevisiae deletion strains, locus YML016C, strain PPZ1, stronger effect = lower value 1.02 | S. cerevisiae deletion strains, locus YML032C, strain rad52, stronger effect = lower value 0.989 | S. cerevisiae deletion strains, locus YML124C, strain tub3, stronger effect = lower value 0.998 | S. cerevisiae deletion strains, locus YMR078C, strain ctf18, stronger effect = lower value 0.999 | S. cerevisiae deletion strains, locus YMR223W, strain ubp8, stronger effect = lower value 0.995 | S. cerevisiae deletion strains, locus YMR263W, strain SAP30, stronger effect = lower value 1.03 | S. cerevisiae deletion strains, locus YMR307W, strain GAS1, stronger effect = lower value 1.06 | S. cerevisiae deletion strains, locus YNL067W, strain RPL9B, stronger effect = lower value 1.02 | S. cerevisiae deletion strains, locus YNL128W, strain TEP1, stronger effect = lower value 1.02 | S. cerevisiae deletion strains, locus YNL153C, strain GIM3, stronger effect = lower value 1.03 | S. cerevisiae deletion strains, locus YNL233W, strain BNI4, stronger effect = lower value 1.01 | S. cerevisiae deletion strains, locus YNL250W, strain rad50, stronger effect = lower value 0.992 | S. cerevisiae deletion strains, locus YNL271C, strain bni1, stronger effect = lower value 1.01 | S. cerevisiae deletion strains, locus YNL298W, strain CLA4, stronger effect = lower value 0.988 | S. cerevisiae deletion strains, locus YNL307C, strain MCK1, stronger effect = lower value 0.991 | S. cerevisiae deletion strains, locus YNL322C, strain KRE1, stronger effect = lower value 1.01 | S. cerevisiae deletion strains, locus YNR052C, strain pop2, stronger effect = lower value 0.994 | S. cerevisiae deletion strains, locus YOL006C, strain TOP1, stronger effect = lower value 1.03 | S. cerevisiae deletion strains, locus YOL012C, strain htz1 0.957 | S. cerevisiae deletion strains, locus YOL147C, strain pex11, stronger effect = lower value 0.991 | S. cerevisiae deletion strains, locus YOR061W, strain CKA2, stronger effect = lower value 1.02 | S. cerevisiae deletion strains, locus YOR069W, strain VPS5, stronger effect = lower value 1 | S. cerevisiae deletion strains, locus YOR136W, strain idh2, stronger effect = lower value 0.979 | S. cerevisiae deletion strains, locus YOR144C, strain elg1, stronger effect = lower value 0.999 | S. cerevisiae deletion strains, locus YOR184W, strain ser1, stronger effect = lower value 0.985 | S. cerevisiae deletion strains, locus YOR316C, strain cot1, stronger effect = lower value 0.997 | S. cerevisiae deletion strains, locus YPL055C, strain LGE1, stronger effect = lower value 1.04 | S. cerevisiae deletion strains, locus YPL241C, strain CIN2, stronger effect = lower value 1 | S. cerevisiae deletion strains, locus YPR119W, strain clb2, stronger effect = lower value 0.995 | S. cerevisiae deletion strains, locus YPR141C, strain kar3, stronger effect = lower value 0.997 | S. cerevisiae deletion strains, locus YPR163C, strain tif3, stronger effect = lower value 1 | S. cerevisiae deletion strains, locus YPR167C, strain met16, stronger effect = lower value 1 | S. cerevisiae deletion strains, strain wtn01, stronger effect = lower value 1.01 | S. cerevisiae strains, strain wild type, stronger effect = lower value 1.01
